The results in this text go back to PMC7862700, “An all-to-all approach to the identification of sequence-specific readers for epigenetic DNA modifications on cytosine”.

What all share (test): DAPPL (digital affinity profiling via proximity ligation, sequencing); 10 mM Tris-HCl pH 7.5, 50 mM NaCl, 1 mM DTT, 4% glycerol, room temperature, 30 min; GST-TFs on glutathione beads, 16-mer random dsDNA library, 0.1% formaldehyde crosslink after washing; high values mean tight binding
For experiment [1], the target named is T1, FLI1 (Homo sapiens, UniProt Q01543 1-452).
T1 sequence: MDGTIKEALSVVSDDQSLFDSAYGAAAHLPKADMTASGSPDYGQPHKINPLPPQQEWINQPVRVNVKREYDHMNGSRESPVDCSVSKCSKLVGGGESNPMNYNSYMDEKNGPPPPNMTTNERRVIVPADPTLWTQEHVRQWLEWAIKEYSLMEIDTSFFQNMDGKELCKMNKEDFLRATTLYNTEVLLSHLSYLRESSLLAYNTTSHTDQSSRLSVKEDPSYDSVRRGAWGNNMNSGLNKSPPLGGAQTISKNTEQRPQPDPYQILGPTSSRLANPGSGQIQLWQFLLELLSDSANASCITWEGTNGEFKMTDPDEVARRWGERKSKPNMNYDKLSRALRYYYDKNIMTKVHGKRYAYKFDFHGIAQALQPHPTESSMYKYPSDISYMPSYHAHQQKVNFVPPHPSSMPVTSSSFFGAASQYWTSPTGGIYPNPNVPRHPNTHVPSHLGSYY
The note with it: protein: recombinant; tags: N-terminal GST; dsDNA, one strand shown. The gist of the method:
(§1)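 Sequencing on an Illumina NextSeq500 followed washing, crosslinking with 0.1% formaldehyde, proximity ligation (BsaI/T4 ligase, 1 h, 37 °C) and PCR amplification of pools that had been incubated for 30 min at room temperature with 200 nmole of a random double-stranded 16-mer DNA library in Tris/NaCl/DTT/glycerol buffer. Each pool held DNA-barcoded human transcription factors, expressed in yeast as GST fusions and captured on glutathione beads, plus a tag-only sample. Binding signal is a hexamer's read frequency for a factor divided by its frequency in the tag-only sample.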

Experiment [2] deals with T2, ELK1 (Homo sapiens, UniProt P19419 1-428).
T2 sequence: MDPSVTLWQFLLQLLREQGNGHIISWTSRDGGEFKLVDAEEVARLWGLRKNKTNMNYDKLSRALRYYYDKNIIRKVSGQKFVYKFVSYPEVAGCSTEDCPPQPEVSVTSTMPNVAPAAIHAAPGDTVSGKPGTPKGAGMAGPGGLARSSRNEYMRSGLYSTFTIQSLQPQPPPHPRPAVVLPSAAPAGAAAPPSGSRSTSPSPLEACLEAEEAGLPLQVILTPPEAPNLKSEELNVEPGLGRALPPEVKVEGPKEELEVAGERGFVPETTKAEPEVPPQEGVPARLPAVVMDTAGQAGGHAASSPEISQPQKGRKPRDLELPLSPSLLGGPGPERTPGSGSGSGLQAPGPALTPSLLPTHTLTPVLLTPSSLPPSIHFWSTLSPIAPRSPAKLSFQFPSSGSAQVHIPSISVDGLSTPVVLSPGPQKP
The following applies: protein: recombinant; tags: N-terminal GST; dsDNA, one strand shown. An outline of the steps: as §1

The target of experiment [3] is T3, GABPA (Homo sapiens, UniProt Q06546 1-454).
T3 sequence: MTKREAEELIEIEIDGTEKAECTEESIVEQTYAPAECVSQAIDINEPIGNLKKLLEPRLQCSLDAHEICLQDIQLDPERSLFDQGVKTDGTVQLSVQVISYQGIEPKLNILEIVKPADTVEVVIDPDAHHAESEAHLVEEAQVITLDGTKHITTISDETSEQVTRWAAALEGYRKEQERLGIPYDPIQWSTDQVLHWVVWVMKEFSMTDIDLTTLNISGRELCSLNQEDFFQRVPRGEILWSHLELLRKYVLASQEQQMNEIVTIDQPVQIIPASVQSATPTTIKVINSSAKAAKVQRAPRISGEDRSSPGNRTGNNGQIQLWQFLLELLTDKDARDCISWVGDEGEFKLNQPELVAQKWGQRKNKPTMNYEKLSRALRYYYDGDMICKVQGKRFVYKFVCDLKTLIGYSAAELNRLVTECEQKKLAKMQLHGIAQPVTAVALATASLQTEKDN
The note with it: protein: recombinant; tags: N-terminal GST; dsDNA, one strand shown. The gist of the method:
as §1

Experiment [4] concerns the target ELF1 (Homo sapiens, UniProt P32519 1-619). The following applies: protein: recombinant; tags: N-terminal GST; dsDNA, one strand shown. The gist of the method:
as §1

The target in experiment [5] is T4, EHF (Homo sapiens, UniProt Q9NZC4 1-300).
T4 sequence: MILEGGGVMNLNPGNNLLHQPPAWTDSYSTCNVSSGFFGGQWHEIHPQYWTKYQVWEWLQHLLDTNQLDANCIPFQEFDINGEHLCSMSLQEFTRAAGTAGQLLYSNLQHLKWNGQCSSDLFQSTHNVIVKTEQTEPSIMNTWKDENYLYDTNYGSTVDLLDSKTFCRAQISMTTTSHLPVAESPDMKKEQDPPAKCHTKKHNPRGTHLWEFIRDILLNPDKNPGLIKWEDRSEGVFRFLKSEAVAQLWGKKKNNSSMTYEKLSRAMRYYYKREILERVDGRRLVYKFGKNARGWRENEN
The note with it: protein: recombinant; tags: N-terminal GST; dsDNA, one strand shown. An outline of the steps:
as §1

The target of experiment [6] is SPI1 (Homo sapiens, UniProt P17947 1-270). The note with it: protein: recombinant; tags: N-terminal GST; dsDNA, one strand shown. An outline of the steps: as §1
For experiment [7], the target named is T5, ELK3 (Homo sapiens, UniProt P41970 1-407).
T5 sequence: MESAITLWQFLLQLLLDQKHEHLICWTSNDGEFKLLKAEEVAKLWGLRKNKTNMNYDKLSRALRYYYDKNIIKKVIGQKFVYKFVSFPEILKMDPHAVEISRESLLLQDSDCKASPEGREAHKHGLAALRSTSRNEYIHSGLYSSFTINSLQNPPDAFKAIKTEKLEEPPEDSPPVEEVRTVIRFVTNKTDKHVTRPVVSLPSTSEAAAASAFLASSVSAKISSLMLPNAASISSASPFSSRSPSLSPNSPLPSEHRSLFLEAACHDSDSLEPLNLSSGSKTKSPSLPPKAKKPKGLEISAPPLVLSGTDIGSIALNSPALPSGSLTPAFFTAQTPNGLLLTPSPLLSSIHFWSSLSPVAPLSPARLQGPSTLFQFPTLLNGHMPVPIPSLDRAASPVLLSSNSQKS
The following applies: protein: recombinant; tags: N-terminal GST; dsDNA, one strand shown. The gist of the method: as §1

In experiment [8] the target is ETV5 (Homo sapiens, UniProt P41161 1-510). The note with it: protein: recombinant; tags: N-terminal GST; dsDNA, one strand shown. The gist of the method: as §1
Experiment [9] deals with HSF1 (Homo sapiens, UniProt Q00613 1-529). The following applies: protein: recombinant; tags: N-terminal GST; chain copies: 3; dsDNA, one strand shown. An outline of the steps:
as §1

The target of experiment [10] is T6, SPIC (Homo sapiens, UniProt Q8N5J4 1-248).
T6 sequence: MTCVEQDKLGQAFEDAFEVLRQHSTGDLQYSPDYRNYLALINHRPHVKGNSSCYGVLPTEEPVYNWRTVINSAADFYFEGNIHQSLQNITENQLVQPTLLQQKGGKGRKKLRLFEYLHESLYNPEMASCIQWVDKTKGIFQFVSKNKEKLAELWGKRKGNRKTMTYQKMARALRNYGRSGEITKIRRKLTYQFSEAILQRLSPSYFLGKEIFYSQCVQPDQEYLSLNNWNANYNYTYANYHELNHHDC
The following applies: protein: recombinant; tags: N-terminal GST; dsDNA, one strand shown. An outline of the steps: as §1

Experiment [11] has as its target ELF4 (Homo sapiens, UniProt Q99607 1-663). The note with it: protein: recombinant; tags: N-terminal GST; dsDNA, one strand shown. An outline of the steps:
as §1

The target of experiment [12] is T7, ELK4 (Homo sapiens, UniProt P28324-2 1-405).
T7 sequence: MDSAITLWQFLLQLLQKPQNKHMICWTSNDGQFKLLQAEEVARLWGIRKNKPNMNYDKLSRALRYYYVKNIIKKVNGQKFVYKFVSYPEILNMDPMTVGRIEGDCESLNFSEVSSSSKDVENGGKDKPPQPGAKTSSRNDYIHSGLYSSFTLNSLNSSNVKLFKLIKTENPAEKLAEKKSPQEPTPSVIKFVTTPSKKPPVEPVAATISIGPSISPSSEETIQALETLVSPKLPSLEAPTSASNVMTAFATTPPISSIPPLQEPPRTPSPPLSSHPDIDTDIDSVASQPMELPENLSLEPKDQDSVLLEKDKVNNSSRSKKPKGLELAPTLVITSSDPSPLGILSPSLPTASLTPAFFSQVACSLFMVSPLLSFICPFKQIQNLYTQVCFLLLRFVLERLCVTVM
The note with it: protein: recombinant; tags: N-terminal GST; dsDNA, one strand shown. An outline of the steps: as §1

In experiment [13] the target is T8, ETV2 (Homo sapiens, UniProt O00321 1-342).
T8 sequence: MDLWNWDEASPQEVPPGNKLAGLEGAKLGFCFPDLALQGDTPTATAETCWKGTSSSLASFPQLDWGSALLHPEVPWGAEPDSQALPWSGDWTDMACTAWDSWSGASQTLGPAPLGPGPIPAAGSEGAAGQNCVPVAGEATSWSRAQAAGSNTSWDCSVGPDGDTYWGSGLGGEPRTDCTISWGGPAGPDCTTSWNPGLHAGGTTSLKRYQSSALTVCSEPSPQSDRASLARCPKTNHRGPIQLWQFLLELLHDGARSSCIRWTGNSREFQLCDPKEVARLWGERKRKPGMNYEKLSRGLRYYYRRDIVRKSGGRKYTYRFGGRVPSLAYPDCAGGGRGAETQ
The note with it: protein: recombinant; tags: N-terminal GST; dsDNA, one strand shown. An outline of the steps:
as §1

For experiment [14], the target named is T9, ELF3 (Homo sapiens, UniProt P78545 1-371).
T9 sequence: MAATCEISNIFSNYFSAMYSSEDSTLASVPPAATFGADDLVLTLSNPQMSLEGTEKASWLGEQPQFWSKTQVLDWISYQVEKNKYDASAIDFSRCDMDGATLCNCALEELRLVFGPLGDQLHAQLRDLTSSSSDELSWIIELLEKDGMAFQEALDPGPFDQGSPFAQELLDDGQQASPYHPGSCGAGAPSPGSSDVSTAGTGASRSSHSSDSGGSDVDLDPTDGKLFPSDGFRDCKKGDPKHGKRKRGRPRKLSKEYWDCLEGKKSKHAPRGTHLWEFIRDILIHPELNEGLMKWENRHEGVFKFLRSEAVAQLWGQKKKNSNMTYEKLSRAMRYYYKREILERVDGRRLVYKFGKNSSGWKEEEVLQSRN
The note with it: protein: recombinant; tags: N-terminal GST; dsDNA, one strand shown. An outline of the steps: as §1

Experiment [15] concerns the target CRX (Homo sapiens, UniProt O43186 1-299). The note with it: protein: recombinant; tags: N-terminal GST; dsDNA, one strand shown. An outline of the steps:
as §1

Sequence of HSF1 (Q00613 whole entry): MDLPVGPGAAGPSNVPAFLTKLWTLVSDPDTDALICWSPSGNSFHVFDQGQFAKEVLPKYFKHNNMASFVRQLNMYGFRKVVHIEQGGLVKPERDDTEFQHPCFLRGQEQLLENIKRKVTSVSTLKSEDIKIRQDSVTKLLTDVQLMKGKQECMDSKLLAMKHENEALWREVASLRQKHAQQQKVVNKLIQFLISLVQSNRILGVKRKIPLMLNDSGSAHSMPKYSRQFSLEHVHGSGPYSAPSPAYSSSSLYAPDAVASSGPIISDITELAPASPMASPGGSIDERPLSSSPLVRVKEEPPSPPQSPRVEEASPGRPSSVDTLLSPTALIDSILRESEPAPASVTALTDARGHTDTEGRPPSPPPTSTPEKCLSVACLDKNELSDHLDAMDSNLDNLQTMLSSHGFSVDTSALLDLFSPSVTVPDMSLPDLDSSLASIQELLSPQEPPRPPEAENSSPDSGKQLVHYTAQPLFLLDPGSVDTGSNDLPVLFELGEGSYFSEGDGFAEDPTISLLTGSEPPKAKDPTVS
Sequence of ELF4 (Q99607 whole entry): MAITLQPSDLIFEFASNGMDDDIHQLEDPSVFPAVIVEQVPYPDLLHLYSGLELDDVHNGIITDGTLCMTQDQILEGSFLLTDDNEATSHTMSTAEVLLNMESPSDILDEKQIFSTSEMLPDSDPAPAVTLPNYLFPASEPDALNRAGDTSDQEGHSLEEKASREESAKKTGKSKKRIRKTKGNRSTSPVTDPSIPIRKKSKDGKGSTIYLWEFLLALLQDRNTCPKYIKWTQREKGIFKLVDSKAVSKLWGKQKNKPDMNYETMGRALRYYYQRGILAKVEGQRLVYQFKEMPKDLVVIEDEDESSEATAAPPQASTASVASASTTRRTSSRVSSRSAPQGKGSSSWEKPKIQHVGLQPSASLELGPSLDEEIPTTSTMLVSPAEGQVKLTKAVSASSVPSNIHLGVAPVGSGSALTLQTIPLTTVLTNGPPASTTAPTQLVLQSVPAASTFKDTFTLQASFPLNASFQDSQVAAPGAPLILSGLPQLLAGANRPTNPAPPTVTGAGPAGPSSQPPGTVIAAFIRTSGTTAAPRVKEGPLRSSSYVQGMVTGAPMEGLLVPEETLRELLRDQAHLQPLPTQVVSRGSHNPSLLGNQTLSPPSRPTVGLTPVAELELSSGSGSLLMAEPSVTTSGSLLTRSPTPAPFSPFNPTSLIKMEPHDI
Sequence of ETV5 (P41161 whole entry): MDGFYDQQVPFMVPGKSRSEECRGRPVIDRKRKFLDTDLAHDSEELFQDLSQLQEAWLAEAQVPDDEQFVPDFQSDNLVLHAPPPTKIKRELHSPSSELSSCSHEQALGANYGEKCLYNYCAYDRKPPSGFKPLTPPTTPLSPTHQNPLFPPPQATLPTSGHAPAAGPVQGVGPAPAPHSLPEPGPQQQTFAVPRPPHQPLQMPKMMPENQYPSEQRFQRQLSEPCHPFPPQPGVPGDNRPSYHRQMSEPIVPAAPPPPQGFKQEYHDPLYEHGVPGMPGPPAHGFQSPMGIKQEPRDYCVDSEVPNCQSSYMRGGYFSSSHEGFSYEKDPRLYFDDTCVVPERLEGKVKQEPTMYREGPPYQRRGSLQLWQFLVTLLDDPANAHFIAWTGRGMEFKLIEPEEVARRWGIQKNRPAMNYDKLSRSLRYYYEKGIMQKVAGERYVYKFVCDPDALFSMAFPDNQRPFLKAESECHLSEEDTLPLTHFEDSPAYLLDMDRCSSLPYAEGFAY
Sequence of CRX (O43186 whole entry): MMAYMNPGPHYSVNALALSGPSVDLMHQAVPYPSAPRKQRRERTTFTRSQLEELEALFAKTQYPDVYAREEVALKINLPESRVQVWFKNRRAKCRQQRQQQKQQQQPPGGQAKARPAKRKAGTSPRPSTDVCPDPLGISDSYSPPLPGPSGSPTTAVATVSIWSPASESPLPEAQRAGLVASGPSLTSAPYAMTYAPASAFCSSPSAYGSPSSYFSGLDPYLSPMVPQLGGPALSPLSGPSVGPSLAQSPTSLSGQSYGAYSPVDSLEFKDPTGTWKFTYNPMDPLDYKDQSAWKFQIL
Sequence of ELF1 (P32519 whole entry): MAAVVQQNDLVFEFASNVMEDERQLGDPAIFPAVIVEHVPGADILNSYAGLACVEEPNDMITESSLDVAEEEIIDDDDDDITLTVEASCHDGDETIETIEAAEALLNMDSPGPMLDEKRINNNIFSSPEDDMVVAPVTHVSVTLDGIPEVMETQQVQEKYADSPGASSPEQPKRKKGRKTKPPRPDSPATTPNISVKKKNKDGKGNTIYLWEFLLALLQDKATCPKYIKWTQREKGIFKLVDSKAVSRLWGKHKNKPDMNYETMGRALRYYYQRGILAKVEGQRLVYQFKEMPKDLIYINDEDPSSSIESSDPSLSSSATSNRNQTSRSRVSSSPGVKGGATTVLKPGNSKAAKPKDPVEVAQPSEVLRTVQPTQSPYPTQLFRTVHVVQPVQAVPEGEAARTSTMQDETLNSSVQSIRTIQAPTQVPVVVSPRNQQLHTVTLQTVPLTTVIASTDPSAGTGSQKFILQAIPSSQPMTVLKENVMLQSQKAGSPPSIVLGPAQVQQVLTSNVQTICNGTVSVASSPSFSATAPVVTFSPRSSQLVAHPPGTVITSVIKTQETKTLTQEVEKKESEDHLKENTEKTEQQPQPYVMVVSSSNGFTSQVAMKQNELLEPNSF

On to TGATCA, for which the binding signal in experiment [1] was 1.04 fold enrichment (6-mer frequency, TF over GST control); in [2], 1.05 fold enrichment (6-mer frequency, TF over GST control); in experiment [3], 1.03 fold enrichment (6-mer frequency, TF over GST control); in [4], 1.07 fold enrichment (6-mer frequency, TF over GST control); in [5] it was 1.08 fold enrichment (6-mer frequency, TF over GST control); in experiment [6] it was 1.02 fold enrichment (6-mer frequency, TF over GST control). The binding signal in experiment [7] was 1.18 fold enrichment (6-mer frequency, TF over GST control); in experiment [8] it was 1.02 fold enrichment (6-mer frequency, TF over GST control); in [9], 1.08 fold enrichment (6-mer frequency, TF over GST control); in experiment [10] it was 1.16 fold enrichment (6-mer frequency, TF over GST control); in [11], 1.1 fold enrichment (6-mer frequency, TF over GST control); in [12] it was 1.02 fold enrichment (6-mer frequency, TF over GST control). The binding signal in [13] was 1.1 fold enrichment (6-mer frequency, TF over GST control); in [14], 1.03 fold enrichment (6-mer frequency, TF over GST control); in [15] it was 1.18 fold enrichment (6-mer frequency, TF over GST control).
